The list is not random: actives were taken first. Their share in the collection is about 4.7%.
MPTP inh: permeability transition pore inhibition | isolated mouse mitochondria, Ca2+ swelling absorbance, 30 min | inhibition, % at 10 µM | hit rate 1.4% among 360,000;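 active = inhibition of 50% or more, scaled per plate between neutral and stimulator controls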;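 also: 0% = DMSO wells given calcium and 100% = 1 mM EGTA wells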
ADAM10 inh: ADAM10 inhibition, QFRET primary screen; recombinant ADAM10, EDANS/DABCYL FRET peptide cleavage, 3 h; inhibition, % at 7 µM; hit rate 0.62% among 370,000;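 active = inhibition above a per-campaign cutoff equal to the mean of compounds falling between control-based bounds plus 3 SD, cut at about 20% in these data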;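 also: 0% = DMSO wells while the 100% control is not disclosed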
proKLK7 act: proKLK7 (human) activation, primary screen. P49862. purified proKLK7, EDANS-DABCYL substrate fluorescence; 100% is mature enzyme control, 0% vehicle. activation, % at 7 µM. hit rate 0.9% among 370,000;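 active = activation above the mean of all tested compounds plus 3 SD, computed per campaign excluding outliers beyond control limits, cut at about 13% in these data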
Target sequence (P49862 whole entry, looked up): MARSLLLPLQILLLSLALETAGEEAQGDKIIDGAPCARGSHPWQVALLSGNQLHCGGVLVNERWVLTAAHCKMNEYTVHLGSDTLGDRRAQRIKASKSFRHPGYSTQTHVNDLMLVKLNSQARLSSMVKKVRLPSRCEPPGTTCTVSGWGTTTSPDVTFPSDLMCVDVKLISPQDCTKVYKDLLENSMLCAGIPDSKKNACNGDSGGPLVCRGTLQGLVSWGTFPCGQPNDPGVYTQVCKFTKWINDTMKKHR
ADAM17 inh: ADAM17 inhibition, QFRET primary screen | recombinant ADAM17, EDANS/DABCYL FRET peptide cleavage | inhibition, % at 6.95 µM | hit rate 0.83% among 370,000 | AID 720648;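 active = inhibition above the mean of compounds lying between control limits plus 3 SD, set per campaign, cut at about 8.5% in these data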;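 also: 0% = DMSO-only wells as the low control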
rCAG binder: molecules binding r(CAG) RNA repeats; r(CAG) RNA repeat, TO-PRO-1 dye displacement fluorescence; inhibition, % at 3 µM; hit rate 1.3% among 370,000;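 active = inhibition above the plate cutoff, the mean of all test compounds on that plate plus 3 SD, cut at about 35% in these data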;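 also: 0% = DMSO alone and 100% = 100 µM mitoxantrone as full dye displacement; higher means more dye released from RNA so lower well fluorescence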
Pemphigus Ab inh: human desmoglein-3 autoantibody binding inhibition | DSG3-coupled beads, scFv-anti-DSG3-GFP binding, flow cytometry; stronger effect = lower value | binding (percent of control), % at 10 µM | hit rate 0.48% among 310,000 | AID 588358;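 active = binding more than 3 SD below its plate's average and above zero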;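 also: hits lower antibody fragment binding to DSG3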
KLK7 act conf: confirmation of human kallikrein-7 zymogen activators; purified proKLK7, EDANS-DABCYL substrate fluorescence; scaled: vehicle 0, mature enzyme 100; activation, % at 7 µM; hit rate 68% among 3,200; shares compounds with proKLK7 act;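 active = activation, as change over the incubation, above the mean of all tested compounds plus 3 SD, cut at about 13% in these data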
EDANS interfere: optically interferes with EDANS-DABCYL signal, flagging KLK7 hits; shares compounds with proKLK7 act; EDANS-DABCYL substrate fluorescence interference, no enzyme, 4 h; solvent 0%, active enzyme control 100%; activation, % at 7 µM; hit rate 80% among 3,200; AID 686952;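 active = activation above the all-compound mean plus 3 SD, ignoring values outside control-based bounds, cut at about 4.8% in these data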;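 also: value is the 4 h activation minus the activation read at time zero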
EDANS interf: counter-screen for kallikrein-7 activators: EDANS-DABCYL interference, dose response. shares compounds with proKLK7 act. EDANS-DABCYL peptide fluorescence interference, no enzyme. EC50, µM. hit rate 20% among 250;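 active = compounds that raise the fluorescence signal in this interference counterscreen, with EC50 at or below 10 µM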;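 also: intact quenched peptide substrate alone read at 355 nm excitation and 520 nm emission; signal is fluorescence gain from T0 to T4 after four hours at room temperature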
* = called active by the depositor; i = inactive; · = not tested or not shown.

SMILES | MPTP inh | ADAM10 inh | proKLK7 act | ADAM17 inh | rCAG binder | Pemphigus Ab inh | KLK7 act conf | EDANS interfere | others
CCOC(=O)Nc1ccc2c(COC(=O)CNS(=O)(=O)c3ccc(NC(C)=O)cc3)cc(=O)oc2c1 | 2.2 | i | 98.1* | -432.2 | 13.2 | 85.3 | 126.5* | 106.1*
C=CCN=C1NC(CCc2ccccc2)C(C(=O)OC)=C(C)N1Cc1cccc(C(F)(F)F)c1 (centres undefined) | · | -15.1 | 1.0 | -5.9 | 9.3 | · | · | ·
Cc1c(CC(=O)N2CCN(C(=O)C3COc4ccccc4O3)CC2)c(=O)oc2cc(O)cc(O)c12 (centres undefined) | -0.9 | i | 61.0* | i | 18.1 | 127.1 | 68.3* | 67.3*
COc1cccc(NC(=S)N(Cc2ccc(C(=O)O)cc2)Cc2ccc(OC)c(OC)c2)c1 | 0.8 | -6.6 | -0.2 | -0.8 | 12.2 | 101.3 | · | ·
CC(C)CCNC(=O)COc1ccc2c(c1)C(=O)CC(C)(C)O2 | 0.6 | i | 39.5* | -343.2 | -7.6 | 97.6 | 34.8* | 46.7*
Cc1cccn2c(=O)c3cc(C(=O)NCCN4CCOCC4)c(=N)n(CCN4CCOCC4)c3nc12 | 0.0 | i | 11.7 | -348.1 | -5.0 | 89.2 | · | ·
Cc1ccc(C(=O)N2CCc3cc4c(cc3C2C)OCCCO4)cc1 (centres undefined) | -1.7 | -62.9 | 12.9* | -18.9 | -3.2 | 94.2 | 5.7 | 6.7*
CC(C)(C)OC(=O)C[C@@H]1C/C=C\C[C@@H](CC(=O)N[C@H](CO)Cc2ccccc2)C(=O)N2CCC[C@@H]2COC1=O | -0.1 | 6.5 | 0.8 | 6.0 | -6.3 | 104.1 | · | ·
COc1ccc(-n2nc(N)c(C(N)=O)n2)cc1 | -1.5 | i | 26.5* | i | -0.2 | 96.2 | 23.3* | 21.4*
COCCNc1cc(C)nc2c3c(C)cc(C)nc3nn12 | -0.8 | i | 81.2* | i | -2.1 | 113.7 | 70.5* | 62.7*
CC(C)NCC(O)c1ccc(O)c(O)c1 (centres undefined) | 0.7 | -13.1 | 34.7* | -10.1 | -1.0 | 91.3 | 46.2* | 51.0*
O=C(CCN1C(=O)/C(=C/c2ccc(Cl)cc2)SC1=S)Nc1ccc(C(=O)O)cc1 | 2.5 | 1.4 | -0.1 | -4.1 | 3.5 | 105.3 | · | ·
O=C(CSc1nnc(-c2ccccn2)n1-c1ccccc1)Nc1ccc(OCc2ccccc2)cc1 | · | -6.4 | -0.4 | 0.4 | 10.9 | · | · | ·
C=CCNC(=O)c1cc2cc(Cl)ccc2nc1N | -0.2 | i | 18.4* | -201.3 | 2.7 | · | 15.7* | 14.4*
COC(=O)c1ccc(NC(=S)NCC2CC2)cc1 | 11.2 | 9.4 | -0.1 | -0.3 | 2.2 | 96.2 | · | ·
COC(=O)c1ccc(NC(=O)C2CCN(C(=O)Nc3ccccc3)CC2)cc1 | 1.0 | -5.4 | 0.3 | -2.0 | 4.7 | 103.2 | · | ·
CCC1(O)C(=O)OCc2c1cc1n(c2=O)Cc2cc3c(N)cccc3nc2-1 (centres undefined) | -1.6 | -43.2 | 23.5* | -8.5 | 7.9 | 82.5 | 64.3* | 66.7*
Cc1oc2c(CN3CCCC3)c(O)ccc2c(=O)c1-c1ccc(Br)cc1 | -0.6 | i | 14.9* | -377.6 | 0.0 | 122.2 | 34.8* | 29.6* | EDANS interf=>69.5
COc1ccc(N(C)C(=S)Nc2ccc3nc(C)c(C)nc3c2)cc1 | 0.0 | -57.8 | 13.6* | -13.1 | 9.5 | 103.2 | 11.8 | 14.6*
C=CCn1c(SCC(=O)NNC(=O)Nc2ccc(C)cc2)nnc1-c1ccccc1 | 2.4 | 15.5 | 0.3 | 1.5 | -2.9 | 108.4 | · | ·
O=c1c2ccccc2oc2cc(NCCCn3ccnc3)ccc12 | 2.8 | i | 62.7* | i | 3.7 | 102.5 | 65.8* | 59.9*
C#CCn1c(=NC(=O)c2ccc(S(=O)(=O)N3CCc4ccccc4C3)cc2)sc2cc(S(N)(=O)=O)ccc21 | 1.1 | · | · | · | · | 97.3 | · | ·
COC(=O)C(Cc1ccccc1)NC(=O)CCc1c[nH]c2ccccc12 (centres undefined) | 1.4 | 6.6 | 0.2 | -4.1 | -1.6 | 95.9 | · | ·
Cc1ccccc1-c1ccc2c(c1)[C@@H]1C[C@H]3[C@@H](CN1CC2)[C@H](C)OC(c1ccccc1)N3C (some centres undefined) | · | -72.3 | 6.2 | -16.8 | 6.1 | · | · | ·
O=c1[nH]c2cc(O)ccc2c2ccccc12 | 1.2 | -166.5 | -19.2 | -52.0 | 7.5 | · | · | ·
SMILES | MPTP inh | ADAM10 inh | proKLK7 act | ADAM17 inh | rCAG binder | Pemphigus Ab inh | KLK7 act conf | EDANS interfere | others
CSc1ccc(/C=C/C(=O)c2ccc(O)cc2)cc1 | 14.2 | -11.1 | 28.0* | -2.5 | 23.4 | 99.4 | 2.0 | 2.0
FC(F)(F)c1cc(Cl)c2nc(-c3ccccc3)c(Cc3ccsc3)n2c1 | 1.9 | -10.7 | -0.1 | -4.0 | 7.0 | · | · | ·
CCN(CC(=O)Nc1ccc2c(c1)OCCO2)C(=O)COc1ccc(C(C)=O)cc1 | -2.2 | -1.2 | -0.6 | 4.4 | -0.8 | 102.4 | · | ·
CCOC(=O)[C@]12CCCC=C1N(Cc1ccccc1)C(=O)[C@H](CC(=O)NCCCOC)C2 | -0.6 | -6.2 | -0.2 | -2.8 | -0.5 | · | · | ·
CCN(CC)CCNC(=O)c1cc2c(=O)n(CC)c3ccccc3c2s1 | 1.4 | i | 38.4* | -286.3 | 6.5 | 93.7 | 4.7 | 3.6
Nc1ccccc1-c1nc2ccccc2c(=O)o1 | 1.2 | -197.9 | 15.1* | -91.9 | 4.4 | 111.5 | 5.8 | 4.0
Cc1cccc(C2Nc3ccccc3C(=O)N2c2ccccc2)n1 (centres undefined) | 0.1 | i | 19.2* | -343.0 | -0.3 | 97.5 | 40.5* | 43.4*
O=C(NC(Cc1ccccc1)C(=O)O)/C(=C/c1cccc([N+](=O)[O-])c1)NC(=O)c1ccco1 (centres undefined) | 0.6 | 10.7 | 0.8 | -0.9 | 7.7 | 102.6 | · | ·
Cn1c(=O)c2cc(NC(=O)CC(C)(C)C)ccc2n1-c1ccccc1F | 4.3 | i | 15.5* | -449.5 | -0.7 | · | -5.8 | -16.3
COc1ccc(C(=O)C(=O)N2CCN(C(=O)OCc3ccccc3)CC2)cc1 | -2.2 | 2.0 | 0.3 | 0.9 | 1.1 | · | · | ·
Cc1ccc(S(=O)(=O)N(C)C)cc1NC(=O)COC(=O)CN1C(=O)c2ccccc2C1=O | -1.9 | -4.9 | -0.1 | -2.1 | 4.1 | 100.8 | · | ·
CN(C)Cc1c(O)ccc2c(=O)c(-c3ccc(Cl)cc3)coc12 | -2.0 | i | 33.0* | -274.6 | 3.0 | 92.4 | 39.0* | 37.1*

Screening results as filed in PubChem BioAssay.
